# According to PubChem BioAssay (NCI):
# This is part of a sample that, as a whole, favours compounds with a hit. Of some 83,000 tested, about 20% had one in any assay.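 Treatment: one concentration, 48 hours, 96-well format. Scoring: percent growth, with anything below 10 considered active.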 Values without a mark were called inactive. Activity calls are given as the source filed them.
# System: HS 578T breast
# Assay: NCI-60 one-dose screen, 48 h (100 = growth as untreated, 0 = no growth, -100 = all killed)
# Details: 10 µM
row,Structure (SMILES),growth
1,O=C(O)c1ccc(-n2cc(CNc3ccc(Cl)cc3)c(-c3ccccc3)n2)cc1,85%
2,Cc1ccc(C(=O)C2C(=O)C3CCC2C3)cc1 (configuration not stated),106%
3,COc1cc2c(Nc3ccc(S(N)(=O)=O)cc3)ncnc2c(OC)c1OC,96%
4,CN1CCN(CC(=O)Nc2cccc(-n3cc(-c4ccncc4)c(-c4ccc(Cl)c(O)c4)n3)c2)CC1,38.2%
5,O=[N+]([O-])c1cccc(/C=N/NC(=S)NC23CC4CC(CC(C4)C2)C3)c1,67.5%
6,CN1CCN(c2cc3c(cc2F)c(=O)c(C(=O)O)cn3-c2ccc(F)cc2)CC1,99.6%
7,O=C(CN1CCN(C(=O)c2ccccc2)CC1)Nc1ccccc1SCc1ccccc1,83.9%
8,Clc1ccc2c(c1)C(N1CCNCC1)=Nc1ccccc1O2,60.7%
9,CCOC(=O)c1cc(C(=O)c2cc(OC)c(OC)c(OC)c2)n2ncc3ccccc3c12,85.5%
10,CC(=O)C1CCC2C3CC=C4CC(SC(=N)N)CCC4(C)C3CCC12C (configuration not stated),72.6%
11,COc1cc2c(Nc3ccc(-c4ccc(N)cc4)cc3)ncnc2c(OC)c1OC,70.6%
12,C#C[C@]1(O)CCC2C3CCc4cc(OC5CCCC5)ccc4C3CC[C@@]21C (some centres not stated),85.6%
13,Cc1cc(SC#N)cc(C(C)(C)C)c1O,110%
14,Cc1cc(CCNC=O)c(C)c2c1sc1ccccc12,54%
15,CO[C@H]1CC(O[C@@H]2/C(C)=C/C[C@@H]3C[C@@H](C[C@]4(C=C[C@H](C)[C@@H](C5CCCCC5)O4)O3)OC(=O)[C@@H]3C=C(C)[C@@H](O)[C@H]4OC/C(=C\C=C\[C@@H]2C)[C@]43O)O[C@@H](C)C1O[C@H]1C[C@H](OC)[C@@H](O)[C@H](C)O1 (some centres not stated),-40.4% (active)
16,CCN(CC)c1ccc(/C=C2\SC(=O)C(Nc3nnc(-c4cccnc4SCc4ccccc4)o3)C2=O)cc1 (configuration not stated),26.6%
17,O=C(N/N=C/c1ccc([N+](=O)[O-])cc1)c1ccccc1Nc1cccc(C(F)(F)F)c1,7.5% (active)
18,CC(=O)[C@H]1CC[C@]2(C)[C@@H]1CC[C@@H]1[C@@]3(C)CC(CCC#N)(CCC#N)C(=O)C(C)(C)[C@@H]3CC[C@]12C,90.5%
19,Cc1cc(CSc2ccccc2C(=O)N2CC=C(c3ccccc3)CC2)on1,100%

row,Structure (SMILES),growth
1,N#Cc1ccc(C(=O)CSc2nccc(Nc3ccc(C(=O)O)cc3)n2)cc1,98.7%
2,COc1ccc2nc3cc(Cl)ccc3c(Nc3cc(CN4CCCC4)c(O)c(CN4CCCC4)c3)c2n1,15.5%
3,O=C(N/N=C/c1ccc(Cl)cc1)c1ccc(Cc2n[nH]c(=O)c3cccnc23)cc1,108%
4,O=S(=O)(Oc1ccc(-c2ccc3sccc3c2)cc1)c1ccc(F)cc1,112%
5,CNC(=O)c1c(I)c(NC(C)=O)c(I)c(C(=O)O)c1I,110%
6,C/C(=N\O)c1ccc(NC(=O)CSc2nnc(-c3ccccc3)n2-c2ccccc2)cc1,62.5%
7,COc1ccc(/C=C2/SC(=S)NC2=O)c(OC)c1OC,63.6%
8,C[C@]12CC[C@@H]3c4ccc(O)cc4CC[C@H]3[C@@H]1CC[C@@H]2NS(=O)(=O)c1ccc(C(F)(F)F)cc1,72.7%
9,NS(=O)(=O)c1ccc(Br)cc1,110%
10,CNS(=O)(=O)Oc1ccc(-c2ccc3occc3c2)cc1,110%
11,COc1cc(-c2nn(-c3cccc(NC(=O)CCN4CCN(c5ccccc5)CC4)c3)cc2-c2ccncc2)ccc1Cl,31.8%
12,CCN(CC)CC(=O)N(CC)c1ccc(C)c(Cl)c1,100%
13,Cc1cccc(N=Cc2ccccc2O)c1C,101%
14,CCCCC1(O)CCCCC1,98.1%
15,COc1ccc(/C=C2\CCCC3=C2N=C2SC(C)=CN2C3c2ccc(OC)cc2)cc1 (configuration not stated),91%
16,c1ccc(CSc2ncccc2-c2nnc(SCCN3CCOCC3)o2)cc1,133%
17,C/C=C/C1=CN2C(=O)c3cc(OC4OC(C)C(NC)C(C)(O)C4O)c(C)c(O)c3N=C[C@@H]2C1 (some centres not stated),-11.6% (active)
18,C[C@]12CC[C@@H]3c4ccc(OS(=O)(=O)O)cc4CC[C@H]3[C@@H]1CC[C@@H]2NS(=O)(=O)c1ccc(-c2ccccc2)cc1,89.3%
